# Bioassay records from PubChem.
# BLM inh-1 = Bloom syndrome helicase (human) inhibition | AID 2528 | Potency, µM (highest dose often 56.1 µM), inactives show at the highest dose activity change, negative = inhibition, hits mostly inhibitors | recombinant BLM DNA unwinding, fluorescence dequenching | P54132 | actives 0.2% (n = 350,000);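 note: plate controls were vehicle for no effect and no enzyme for full effect; nearly all actives have a fitted effect of over 35% in size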
# RECQ1 inh-1 = inhibitors of human RECQ1 DNA helicase; Potency, µM (doses to about 57.3 µM), for the others: top-dose activity, negative = inhibition, hits mostly inhibitors; P46063; actives 0.54% (n = 240,000); RECQ1 DNA unwinding, red fluorescence kinetic read;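 note: plate controls were vehicle for no effect and no enzyme for full effect; nearly all actives have a fitted effect of over 30% in size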
# Target sequence (P46063 whole entry, looked up): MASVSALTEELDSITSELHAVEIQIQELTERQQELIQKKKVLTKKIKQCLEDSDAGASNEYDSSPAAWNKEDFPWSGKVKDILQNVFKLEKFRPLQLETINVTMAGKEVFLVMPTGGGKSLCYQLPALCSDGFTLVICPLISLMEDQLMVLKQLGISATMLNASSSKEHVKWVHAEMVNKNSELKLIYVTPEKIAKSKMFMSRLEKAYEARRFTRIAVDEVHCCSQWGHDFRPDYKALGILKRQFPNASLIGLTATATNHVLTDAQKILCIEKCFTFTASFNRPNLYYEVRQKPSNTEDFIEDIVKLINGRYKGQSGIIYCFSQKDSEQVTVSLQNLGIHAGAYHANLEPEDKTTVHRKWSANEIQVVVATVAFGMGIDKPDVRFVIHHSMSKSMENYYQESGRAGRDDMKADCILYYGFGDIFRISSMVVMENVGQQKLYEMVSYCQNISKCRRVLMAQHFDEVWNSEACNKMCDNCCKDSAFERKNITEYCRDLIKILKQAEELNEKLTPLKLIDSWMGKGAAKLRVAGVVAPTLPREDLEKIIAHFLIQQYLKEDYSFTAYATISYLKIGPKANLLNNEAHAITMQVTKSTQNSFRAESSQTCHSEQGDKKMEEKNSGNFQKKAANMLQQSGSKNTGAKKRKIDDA
#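 RECQ1T1 50 nM; forked duplex (20 bp + 30-nt ss tails) 200 nM, ATP 2 mM final; pH 8.0, 2 mM MgCl2, 2.5 ug/ml poly(dI-dC); 15 min compound preincubation; discontinuous kinetic read over 2 h at RT.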
# FEN1 inh = human FEN1 inhibition | P39748 | Recombinant FEN1 flap cleavage, fluorescence, 15 min | Potency, µM (highest dose often 114 µM), for the others: at the top dose activity change, negative = inhibition, hits mostly inhibitors | actives 0.35% (n = 390,000) | AID 588795; note: nearly all actives have a fitted effect of over 65% in size
#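 Reaction started by adding substrate (50 nM final) to 10 nM enzyme after 15 min room-temperature compound preincubation. Reads at 0 and 15 min, with data normalized and fitted to a four-parameter Hill equation.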
# APE1 inh-1 = APE1 (human) endonuclease inhibition; P27695; recombinant APE1, TAMRA/BHQ-2 abasic DNA cleavage fluorescence; Potency, µM (series often up to 65.8 µM), without a hit: at the highest dose activity change, negative = inhibition, hits mostly inhibitors; actives 0.35% (n = 350,000);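 note: plate controls were vehicle for no effect and reference inhibitor for full effect; nearly all actives have a fitted effect of over 55% in size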
#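 Compound pre-exposure to 0.75 nM APE1, 15 min at ambient temperature. Reaction initiated with 50 nM TAMRA/BHQ-2 THF substrate, read immediately in kinetic mode, 525 nm excitation, 598 nm emission.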
# PGK inhibitor = inhibitors of T. brucei phosphoglycerate kinase | P07378 | PGK/GAPDH coupled, Kinase-Glo luminescence, 60 min | Potency, µM (doses to about 57.5 µM), without a hit: at the top dose activity change, negative = inhibition, actives largely listed as inhibitors | actives 0.043% (n = 380,000) | AID 602233; note: nearly all actives have a fitted effect of over 60% in size
#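 Luminescent ATP detection (Kinase-Glo Plus) follows a 60-minute room-temperature incubation, with wells lacking PGK as controls. Buffer: 100 mM TEA (pH 7.6), 5 mM MgCl2, 0.01% Tween-20. Coupling enzyme GAPDH (100 nM final) supplies unstable 1,3-BPG in-well.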
# APE1 dye cs = displaces fluorescent dye from DNA, flagging APE1 artifacts; shares compounds with APE1 inh-1; DNA fluorescent dye displacement counterscreen, fluorescence; Potency, µM (doses to about 28.5 µM), for the others: at the top dose activity change, negative = inhibition, hits mostly inhibitors; actives 7% (n = 480);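 note: loss of thiazole orange fluorescence as the dye is displaced from duplex DNA; 0% = ThO with dsDNA and no compound and -100% = ThO without dsDNA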
# Endo IV inh = Endo IV (E. coli) inhibition counter-screen | shares compounds with APE1 inh-1 | E. coli Endo IV, fluorogenic AP-site DNA cleavage | Potency, µM (titrated, usually from 27.1 µM), for the others: at the highest dose activity change, negative = inhibition, usual class: inhibitors | actives 4% (n = 560);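 note: plate controls were uninhibited enzyme wells for no effect and no enzyme buffer wells for full effect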
# APE1 inh-2 = confirmation of inhibitors of human APE1 endonuclease | shares compounds with APE1 inh-1 | purified APE1, fluorogenic abasic-site DNA cleavage | Potency, µM (titrated, usually from 57.1 µM), for inactives: at the top dose activity change, negative = inhibition, actives largely listed as inhibitors | actives 44% (n = 750) | AID 2572; note: nearly all actives have a fitted effect of over 30% in size
# APE1 FP = displaces DNA from human APE1 in FP assay; shares compounds with APE1 inh-1; APE1 binding to TAMRA-labelled double-stranded DNA, fluorescence polarization displacement; Potency, µM (titrated, usually from 28.5 µM), inactives show at the top dose activity, negative = inhibition, most hits filed as inhibitors; actives 7% (n = 480)
# BLM inh-2 = BLM (human) helicase inhibition, confirmation. shares compounds with BLM inh-1. BLM DNA unwinding, fluorescence quenching, biochemical. Potency, µM, without a hit: max response, negative = inhibition, hits mostly inhibitors. actives 40% (n = 220). AID 2585;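 note: strand separation dequenches TAMRA so unwinding raises red fluorescence; series mostly up to about 69 µM; nearly all actives have a fitted effect of over 45% in size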
# RECQ1 inh-2 = blocks human RECQ1 DNA unwinding; Potency, µM (highest dose often 119 µM), for inactives: at the top dose activity, negative = inhibition, most hits filed as inhibitors; shares compounds with RECQ1 inh-1; recombinant RECQ1 DNA unwinding, red fluorescence; actives 15% (n = 1,100); note: nearly all actives have a fitted effect of over 50% in size
# Numbers without * were called inactive; i = inactive; u = inconclusive; x = not tested or not shown; [ ] = another dose, or the depositor's remark. Shown are actives, neighbours in structure and some others; about 0.74% of the full set was active somewhere. Calls come from the whole dose curve; as a rule, active = well fitted curve in the direction sought with a large enough effect; inconclusive = small, poorly fitted or top-dose-only effect, or another doubt; inactive = no such curve, though single readings can be large; an effect the other way counts as inactive or inconclusive. Unless noted, % is set by controls: 0 for no effect and ±100 for the full control effect; potency is the fitted concentration of half-maximal effect.
SMILES,BLM inh-1,RECQ1 inh-1,FEN1 inh,APE1 inh-1,PGK inhibitor,APE1 dye cs,Endo IV inh,APE1 inh-2,APE1 FP,others
Cc1nc2ccc3nc(NC(=O)c4ccc5c(c4)OCCO5)sc3c2s1,-9.3%,-3.1%,-20.8%,-2.7%,-1.2%,x,x,u,x,BLM inh-2=u
CC(=O)c1ccc2c(c1)C1C=CCC1C(c1ccncc1)N2 (stereo not given),-28.7%,u,-18.4%,u,-0.7%,x,x,x,x,RECQ1 inh-2=36.4%
CCC(=O)N1CCc2cc(CNS(=O)(=O)c3ccc(CC(C)C)cc3)ccc21,-1.3%,x,-13.5%,x,-7.6%,x,x,x,x,
O=C(Cn1c(=O)n(Cc2ccco2)c(=O)c2c3c(sc21)CCCCC3)Nc1ccccc1,20µM*,12.6µM*,u,11.2µM*,-5.2%,u,-4.8%,u,-1.4%,BLM inh-2=u
COc1ccc(NC(=O)CSc2nc3ccccc3n2CC(=O)NCc2ccc(F)cc2)cc1,-3.4%,x,-5.1%,x,-4.2%,x,x,x,x,
CN1C(=O)/C(=C/c2coc3ccc(O)cc3c2=O)SC1=S,-1.9%,-20.9%,-19.7%,4.0%,-5.1%,x,x,x,x,
CCCSCCCNC(=O)c1ccc(NC(=O)C2=CSCCO2)cc1,2.0%,x,-3.9%,55.8%,-9.8%,x,x,x,x,
COCCOC(=O)c1c(NC(=O)CN2CCc3ccccc32)sc(C(N)=O)c1C,1.0%,20µM*,6.5%,-3.0%,6.6%,x,x,x,x,RECQ1 inh-2=-8.0%
CN1CCc2cc3c(c4c2[C@H]1[C@H](O)c1ccccc1-4)OCO3,82.9%,81.4%,39.8µM*,u,-9.2%,4.47µM*,8.91µM*,11.2µM*,12.6µM*,
CC(c1ccccc1)N(CCC(c1ccccc1)C1CCOC(C)(C)C1)C(=O)c1ccco1 (stereo not given),-9.2%,-8.3%,8.5%,-2.0%,i,x,x,x,x,
Cc1nnc(NC(=O)CCSCCC(=O)Nc2nnc(C)s2)s1,-27.2%,u,-23.2%,u,-23.4%,x,x,39.8µM*,x,RECQ1 inh-2=15.8µM*
CC1Cc2cc(/C(O)=C3/C(=O)C(=O)N(CCN4CCOCC4)C3c3ccc(N(C)C)cc3)ccc2O1 (stereo not given),0.9%,x,-10.5%,9.7%,-1.4%,x,x,x,x,
Clc1cccc(Cc2ccc(Cl)nn2)c1,0.8%,-13.8%,-5.4%,-1.9%,i,x,x,x,x,
O=C(/C=C/c1ccco1)Nc1ccc(C(=O)N2CCOCC2)cc1,-15.5%,u,-5.4%,-3.9%,-0.3%,x,x,x,x,RECQ1 inh-2=-28.2%
O=C(c1ccc(-c2nc3ccccc3s2)o1)N1CCN(c2ccccc2O)CC1,-6.7%,x,4.3%,9.2%,-3.2%,x,x,x,x,
CN(C)CCC=C1c2ccccc2C=Cc2ccccc21,15.0%,-0.7%,11.7%,2.1%,-3.3%,x,-11.8%[57.1 µM],-12.6%,x,
CCc1ccc(NC(=O)CSc2nc(NS(=O)(=O)c3ccccc3)cc(=O)[nH]2)cc1,15.8µM*,12.6µM*,5.8%,7.94µM*,-1.3%,2.5%,15.7%,-9.6%[24.4 µM],0.3%,BLM inh-2=3.5%
NC(=O)c1ccc(-n2nnnc2SCC(=O)c2ccc(O)c(O)c2)cc1,-21.6%,8.91µM*,-12.8%,3.98µM*,u,-4.2%,127.6%,11.2µM*,-1.3%,RECQ1 inh-2=u
O=C(CSc1ncnc2sc3c(c12)CCCC3)c1ccccc1,-0.8%,-1.1%,16.4%,0.5%,-8.7%,x,x,x,x,
CCOc1ccc(CCNC(=O)CCCn2nc(C)c3sc4ccccc4c3c2=O)cc1,-0.2%,x,-13.5%,x,-3.6%,x,x,x,x,
CC1=NN(c2ccc(Cl)c(C(=O)O)c2)C(=O)/C1=C\c1ccc(-c2ccc(C(=O)O)cc2)o1,-4.1%,u,u,25.1µM*,-21.0%,u,10.0%,12.6µM*,1.0%,RECQ1 inh-2=u
Cc1ccc(NC(=O)C2CCN(S(=O)(=O)c3c(C)noc3/C=C/c3ccco3)CC2)nc1,-4.6%,35.5µM*,-9.6%,-5.0%,-2.0%,x,x,x,x,RECQ1 inh-2=-11.0%
COc1cc(OC)cc(C(=O)NCc2ccc3c(c2)cc(C)n3C)c1,-0.5%,u,-1.0%,-6.5%,-3.8%,x,x,x,x,
Cc1ccccc1NC(=O)COc1ccc(Br)cc1C,-0.8%,-6.5%,2.4%,-5.4%,-4.1%,x,x,x,x,
O=C1NC(=O)/C(=C/c2cccc3ccccc23)S1,2.7%,x,-2.5%,20.2%,-3.5%,x,x,x,x,
SMILES,BLM inh-1,RECQ1 inh-1,FEN1 inh,APE1 inh-1,PGK inhibitor,APE1 dye cs,Endo IV inh,APE1 inh-2,APE1 FP,others
[N-]=[N+]=Nc1ccc(C(=O)CSC[C@H](NC(=O)CC[C@H](N)C(=O)O)C(=O)NCC(=O)O)cc1,x,-4.8%,x,u,x,x,-23.5%[57.1 µM],-61.2%,x,
O=C1CSC(=S)N1N1C(=O)c2cccc([N+](=O)[O-])c2C1=O,121.4%,u,x,u,x,x,x,u,x,
COC(=O)c1cc(=O)c(O)c2c(O)c(O)ccc2c1,u,8.91µM*,x,1.26µM*,x,x,-17.1%[57.1 µM],7.08µM*,x,BLM inh-2=u
Nc1ccn([C@@H]2O[C@H](CO)[C@@H](O)C2O)c(=O)n1 (stereo not given in full),3.3%,-10.1%,-2.0%,-3.3%,-11.2%,-3.4%[57.1 µM],21.8%[57.1 µM],-5.8%,7.3%[57.1 µM],
Cc1c(C(=O)OCC2CCCO2)[nH]c2c1C(=O)CC(c1ccco1)C2 (stereo not given),14.1µM*,25.1µM*,u,7.08µM*,u,-4.1%,u,4.47µM*,u,BLM inh-2=18.2µM*
CCCOc1ccccc1-c1nc2n[nH]nc2c(=O)[nH]1,-13.3%,15.7%,-7.1%,-5.4%,i,-6.6%[57.1 µM],7.7%[57.1 µM],0.9%,22.3%[57.1 µM],
